In ChEMBL document CHEMBL5308504, “Tm Shift (DSF) assay results for EUbOPEN Chemogenomics Library” (2023):

Experiments:
Settings in all cases: Compound concentration 20.0 uM, Protein concentration 2.0 uM, Result type QC Liability
[1] = target: Tyrosine-protein kinase ABL1 (Homo sapiens) (UniProt P00519)
[2] = target: Cyclin-dependent kinase 2 (Homo sapiens) (UniProt P24941)
[3] = target: Casein kinase I isoform delta (Homo sapiens) (UniProt P48730)
[4] = target: Glycogen synthase kinase-3 beta (Homo sapiens) (UniProt P49841)
[5] = target: Mitogen-activated protein kinase 1 (Homo sapiens) (UniProt P28482)
[6] = target: T1, Aurora kinase A (Homo sapiens) (UniProt O14965)
T1 sequence (whole entry): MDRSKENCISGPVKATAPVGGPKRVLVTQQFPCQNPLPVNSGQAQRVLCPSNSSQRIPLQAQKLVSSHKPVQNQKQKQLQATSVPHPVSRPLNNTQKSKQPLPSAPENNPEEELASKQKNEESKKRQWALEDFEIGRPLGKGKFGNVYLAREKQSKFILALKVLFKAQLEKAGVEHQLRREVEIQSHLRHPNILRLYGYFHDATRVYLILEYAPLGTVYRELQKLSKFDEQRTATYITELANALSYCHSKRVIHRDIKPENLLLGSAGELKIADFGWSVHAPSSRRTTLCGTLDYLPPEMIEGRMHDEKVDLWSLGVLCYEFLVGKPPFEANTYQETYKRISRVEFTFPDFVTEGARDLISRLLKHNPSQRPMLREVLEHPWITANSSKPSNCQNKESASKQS

Chain of Casein kinase I isoform delta (Homo sapiens) (P48730 whole entry, looked up, canonical isoform): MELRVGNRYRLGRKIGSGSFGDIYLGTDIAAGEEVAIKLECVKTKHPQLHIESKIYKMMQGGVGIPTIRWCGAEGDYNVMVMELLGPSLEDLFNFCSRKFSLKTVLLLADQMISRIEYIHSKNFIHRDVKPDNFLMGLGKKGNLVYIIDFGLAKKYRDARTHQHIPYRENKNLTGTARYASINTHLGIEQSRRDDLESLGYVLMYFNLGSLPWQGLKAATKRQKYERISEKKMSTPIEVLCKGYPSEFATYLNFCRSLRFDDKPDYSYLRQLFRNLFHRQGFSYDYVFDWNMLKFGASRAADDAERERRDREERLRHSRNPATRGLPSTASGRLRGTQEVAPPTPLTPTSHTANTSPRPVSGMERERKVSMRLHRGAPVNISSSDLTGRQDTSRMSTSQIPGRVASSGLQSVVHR
Chain of Tyrosine-protein kinase ABL1 (Homo sapiens) (P00519 whole entry): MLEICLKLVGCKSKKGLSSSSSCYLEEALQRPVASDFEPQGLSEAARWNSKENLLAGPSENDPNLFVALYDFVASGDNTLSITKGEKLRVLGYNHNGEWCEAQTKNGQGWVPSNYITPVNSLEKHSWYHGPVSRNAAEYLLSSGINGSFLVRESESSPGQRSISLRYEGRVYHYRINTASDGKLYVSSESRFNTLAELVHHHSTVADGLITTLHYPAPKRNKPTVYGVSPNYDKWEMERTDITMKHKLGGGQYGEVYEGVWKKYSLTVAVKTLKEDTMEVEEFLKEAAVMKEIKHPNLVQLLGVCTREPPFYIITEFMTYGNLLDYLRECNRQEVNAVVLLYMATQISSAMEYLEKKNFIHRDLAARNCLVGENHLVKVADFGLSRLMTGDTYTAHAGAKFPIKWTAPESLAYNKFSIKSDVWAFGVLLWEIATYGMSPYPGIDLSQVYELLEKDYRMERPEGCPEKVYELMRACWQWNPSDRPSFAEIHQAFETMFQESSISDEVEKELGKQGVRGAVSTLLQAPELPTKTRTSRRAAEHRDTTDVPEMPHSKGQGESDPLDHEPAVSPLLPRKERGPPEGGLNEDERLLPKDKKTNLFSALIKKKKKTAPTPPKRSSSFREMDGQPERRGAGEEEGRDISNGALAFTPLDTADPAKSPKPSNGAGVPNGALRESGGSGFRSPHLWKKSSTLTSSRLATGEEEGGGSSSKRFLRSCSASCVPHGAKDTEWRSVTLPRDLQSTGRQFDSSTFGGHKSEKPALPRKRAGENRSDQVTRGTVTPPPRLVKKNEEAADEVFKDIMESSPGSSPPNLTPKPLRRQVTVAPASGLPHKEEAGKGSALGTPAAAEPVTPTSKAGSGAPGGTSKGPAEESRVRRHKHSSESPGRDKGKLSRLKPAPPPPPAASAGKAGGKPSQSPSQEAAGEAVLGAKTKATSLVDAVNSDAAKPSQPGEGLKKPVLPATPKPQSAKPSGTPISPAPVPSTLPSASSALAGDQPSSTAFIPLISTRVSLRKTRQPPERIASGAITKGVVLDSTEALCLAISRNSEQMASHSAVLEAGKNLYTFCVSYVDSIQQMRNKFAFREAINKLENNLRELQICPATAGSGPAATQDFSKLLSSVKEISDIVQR
Chain of Mitogen-activated protein kinase 1 (Homo sapiens) (P28482 whole entry): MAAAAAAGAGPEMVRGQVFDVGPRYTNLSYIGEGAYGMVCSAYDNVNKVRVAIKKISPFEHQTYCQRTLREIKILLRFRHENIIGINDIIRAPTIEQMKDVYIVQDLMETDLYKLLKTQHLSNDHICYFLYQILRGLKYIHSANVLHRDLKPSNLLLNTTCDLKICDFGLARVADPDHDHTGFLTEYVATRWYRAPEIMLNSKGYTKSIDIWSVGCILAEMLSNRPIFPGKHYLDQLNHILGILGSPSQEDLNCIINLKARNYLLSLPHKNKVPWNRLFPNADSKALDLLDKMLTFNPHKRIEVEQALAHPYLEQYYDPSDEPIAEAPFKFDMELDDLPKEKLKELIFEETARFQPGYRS
Chain of Glycogen synthase kinase-3 beta (Homo sapiens) (P49841 whole entry, looked up): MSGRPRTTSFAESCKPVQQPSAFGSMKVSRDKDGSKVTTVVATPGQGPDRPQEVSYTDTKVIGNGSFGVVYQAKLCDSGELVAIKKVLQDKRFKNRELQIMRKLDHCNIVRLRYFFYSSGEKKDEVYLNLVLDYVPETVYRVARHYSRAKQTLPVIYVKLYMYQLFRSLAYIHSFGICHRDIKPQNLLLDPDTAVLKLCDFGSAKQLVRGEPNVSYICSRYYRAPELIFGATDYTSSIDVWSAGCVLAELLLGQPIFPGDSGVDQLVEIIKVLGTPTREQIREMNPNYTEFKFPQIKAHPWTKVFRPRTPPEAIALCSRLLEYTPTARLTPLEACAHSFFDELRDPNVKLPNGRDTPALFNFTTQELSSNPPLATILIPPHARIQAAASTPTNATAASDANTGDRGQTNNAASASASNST

| Structure (SMILES) | ΔTm [1] [°C] | ΔTm [2] [°C] | ΔTm [3] [°C] | ΔTm [4] [°C] | ΔTm [5] [°C] | ΔTm [6] [°C] |
| --- | --- | --- | --- | --- | --- | --- |
| CN[C@@H](C)C(=O)N[C@H](C(=O)N1CCC[C@H]1c1nc(C(=O)c2ccc(F)cc2)cs1)C1CCCCC1 | 0.09 | 0.27 | 0.62 | -1.01 | 0.23 | -1.15 |
| CN(C(=O)c1cnn2cccnc12)c1cc2c(cc1N1CCOCC1)C(=O)N(C[C@@H](F)C(C)(C)O)C2 | 0.37 | -0.41 | -0.06 | -0.42 | 0.49 | -0.66 |
| CCn1c(-c2nonc2N)nc2ccccc21 | 0.33 | 0.64 | 0.5 | 4.22 | 0.41 | 1.84 |
| CCN1CCN(Cc2ccc(Nc3ncc(F)c(-c4cc(F)c5nc(C)n(C(C)C)c5c4)n3)nc2)CC1 | 3.44 | – | 4.97 | 11.1 | 1.41 | 3.81 |
| O=C(NC1CCNCC1)c1n[nH]cc1NC(=O)c1c(Cl)cccc1Cl | 0.36 | – | 0.04 | 11.4 | -0.04 | -1.05 |
| CCO[C@@H](Cc1ccc(OCCc2ccc(OS(C)(=O)=O)cc2)cc1)C(=O)O | 0.03 | 0.41 | -0.31 | -0.58 | 0.21 | 0.09 |
| COc1nc2ccc([C@@](O)(c3ccccc3)C3CCN(C(C)=O)CC3)cc2c(Cl)c1Cc1ccc(-n2cccn2)cc1 | -0.06 | -0.4 | -0.56 | -3.26 | 0.14 | -0.6 |
| COc1ccc(COc2ccc(Cc3cnc(N)nc3N)cc2OC)cc1 | -0.19 | – | -0.66 | -0.98 | 0.25 | -0.26 |
| O=C(Cc1ccccc1)Nc1nnc(N2C[C@H]3C[C@@H]2CN3c2cccnn2)s1 | 0.09 | 0.52 | -0.12 | -0.33 | 0.33 | -0.14 |
| C=C1/C(=C\C=C2/CCC[C@]3(C)[C@@H]([C@H](C)CCCC(C)(C)O)CC[C@@H]23)C[C@@H](O)C[C@@H]1O | -0.27 | -4.7 | 0 | -6.39 | -0.74 | -10 |
| COc1cc2ncnc(Nc3cccc(O)c3)c2cc1OC | 8.2 | – | 2.54 | 3.7 | 0.61 | 2.79 |
| COc1cc(C(N)=O)nc(-c2cccc(C#C[C@]3(O)CCN(C)C3=O)c2)c1 | -0.11 | 1.02 | -0.06 | 0.79 | 0.3 | 1.62 |
| CC(C)(C)c1cnc(CSc2cnc(NC(=O)C3CCNCC3)s2)o1 | 0.04 | – | 1.29 | 8.72 | 0.73 | 4.45 |
| O=C1NC(=NCc2cccs2)SC1=Cc1ccc2ncccc2c1 | 2.9 | – | 0.75 | 3.78 | 0.66 | -0.94 |
| O=C(O)Cc1cc(I)c(Oc2ccc(O)c(I)c2)c(I)c1 | -0.37 | 0.49 | 0.22 | -0.68 | -1.09 | 3.86 |
| CC1(C)C(=O)N([C@H]2CCc3c(O)cccc32)c2nc(Nc3cccc(CN4CCCC4)c3)ncc21 | – | 6.13 | 2.09 | 6.72 | 5.19 | 12.8 |
| Cc1nn(C)c(COc2ccc(N3CCN(S(=O)(=O)N(C)C)CC3)cc2)c1-c1cccc2c(CCCOc3cccc4ccccc34)c(C(=O)O)n(CCN3CCOCC3)c12 | 0.04 | 0.39 | -0.73 | 0 | -0.31 | 0.6 |
| CCc1ccc(-c2ncn(CC3(F)CCN(C)CC3)c2-c2ccnc3[nH]ccc23)nc1 | 0.05 | 0.87 | 0.57 | -0.72 | 0.39 | -1.06 |
| CC(=O)Nc1nc(C)c(S(=O)(=O)Nc2ccc(C(O)(C(F)(F)F)C(F)(F)F)cc2)s1 | 0.65 | 0.74 | 0.36 | 0.5 | 0.18 | 1.27 |
| Cc1csc(-c2nnc(Nc3ccc(Oc4ncccc4-c4ccnc(N)n4)cc3)c3ccccc23)c1 | 7.01 | 0.42 | 0.58 | -4.11 | 4.87 | 13.8 |
| CN1CCN(c2ccc(-n3cc(-c4ccncc4OCC4CCNCC4)cn3)cc2)CC1 | 1.5 | 1.21 | 1.48 | -0.06 | 0.53 | -0.52 |
| COc1ccc(F)c(F)c1C(=O)c1cnc(NC2CCN(S(C)(=O)=O)CC2)nc1N | 0.33 | – | 0.3 | 7.07 | 0.27 | 0.02 |
| CN[C@@H]1CC[C@@H](c2ccc(Cl)c(Cl)c2)c2ccccc21 | -0.02 | 0.01 | 0.01 | -0.7 | 0 | -0.47 |
| CCc1cnn2c(NCc3ccc[n+]([O-])c3)cc(N3CCCCC3CCO)nc12 (centres undefined) | 0.22 | – | 1.31 | 7.6 | 1.41 | -0.54 |
| Clc1ccc(-c2nc3sccn3c2/C=N/OCc2ccc(Cl)c(Cl)c2)cc1 | -0.76 | -0.94 | -2.09 | -0.83 | -0.15 | -1.05 |
| CC1CCN(c2ccnc(NCc3cn(C)cn3)n2)CC1 | -1.33 | 0.15 | 0.29 | -0.33 | 0.75 | -0.52 |
| CCO[C@H](COc1ccc(C(F)(F)F)cc1)CSc1ccc(OCC(=O)O)c(C)c1 | 0.26 | 0.43 | 0.11 | -0.41 | 0.32 | -1.04 |
| COc1ccc(N(C(=O)Nc2c(C)cccc2C)c2cc(Nc3ccc(N4CCN(C)CC4)cc3)ncn2)c(OC)c1 | – | 0.7 | 2.65 | 3.75 | 0.48 | 10.1 |
| CC(C)(c1ccc(OCc2cccc(COc3ccc(C(=N)N)cc3)c2)cc1)c1ccc(O[C@@H]2O[C@H](C(=O)O)[C@@H](O)[C@H](O)[C@H]2O)cc1 | -2.82 | -1.86 | -5.29 | -4.59 | -6.63 | -5.6 |
